Measured values reported in PubChem BioAssay (NCATS).
Records with an inconclusive call do not appear. Activity calls are given as the source filed them. Calls follow the shape of the dose curve; as a rule, active = well fitted curve in the direction sought with a large enough effect; inconclusive = small, poorly fitted or top-dose-only effect, or another doubt; inactive = no such curve, though single readings can be large; an effect the other way counts as inactive or inconclusive.

Tests used:
[1] = Primary qHTS for inhibitors of nuclear receptor binding SET domain protein 2 (NSD2) in an isogenic RCH-ACV NSD2 p.E1099K mutant (9B) (AID 1645876); also: nearly all actives have a fitted effect of over 70% in size
[2] = Primary qHTS for inhibitors of nuclear receptor binding SET domain protein 2 (NSD2) in an RCH-ACV wild type WT cells (2C) (AID 1645877); also: nearly all actives have a fitted effect of over 70% in size
[3] = molecular target: Glutathione peroxidase 1 (Homo sapiens) (UniProt P07203); assay: Primary qHTS Assay for Inhibitors of Recombinant Selenoprotein Glutathione Peroxidase 1 (GPX1) (AID 1845191); also: nearly all actives have a fitted effect of over 65% in size
Summary of the method: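 GPX1 10 nM, GR 100 nM, GSH 1 mM, NADPH 0.5 mM, CHP 0.5 mM (final). 30-min cpd preincubation, RT. Ex340/Em450 read t=0, t=15 min.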

[4] = molecular target: Phospholipid hydroperoxide glutathione peroxidase GPX4 (Homo sapiens) (UniProt P36969); assay: Primary qHTS Assay for Inhibitors of Recombinant Selenoprotein Glutathione Peroxidase 4 (GPX4) (AID 1845192); also: nearly all actives have a fitted effect of over 65% in size
Summary of the method: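 qHTS, GR-coupled: GPX4 200 nM + cpd 30 min RT → GSH 1 mM, NADPH 0.5 mM, GR 100 nM → CHP 0.5 mM start; fluor 340/450 at t0 and t15 min; no-enzyme wells as control.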

[5] = molecular target: Luciferin 4-monooxygenase (Photinus pyralis) (UniProt P08659); assay: Primary firefly luciferase (FLuc) qHTS assay for identification of artifact compounds. (AID 1845220); settings: outcome: dose series up to 54.1 µM unless noted; also: nearly all actives have a fitted effect of over 60% in size
Summary of the method: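 qHTS, 15 min compound preincubation with substrate (10 uM luciferin, 10 uM ATP) at RT, then 10 nM FLuc; 5 min; luminescence; % inhibition vs no-enzyme/DMSO controls, 4-parameter Hill fit.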

[6] = Primary fluorescence-based thiol-reactive (MSTI) qHTS assay for identification of artifact compounds. (AID 1845221);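 also: thiol-reactive compounds lower the probe fluorescence signal; nearly all actives have a fitted effect of over 65% in size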
Summary of the method: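 In PBS pH 7.4 with 2% DMSO, each compound met 4 uM MSTI for one hour at ambient temperature, shielded from light, before fluorescence detection.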

[7] = system: Nanoluciferase (engineered Oplophorus gracilirostris luciferase); assay: Primary Nanoluciferase (NLuc) qHTS assay for identification of artifact compounds. (AID 1845222)
Summary of the method: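 Luminescence read-out of secreted NLuc in S16 cell conditioned medium (1:55); compounds tested with 15 min RT preincubation, then Nano-Glo substrate 1:100, 5 min. % inhibition vs no-enzyme and DMSO controls, 4-parameter Hill fit.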

CRL-7250 = normal cell line; assay: Cytotoxic Profiling of Annotated Libraries Using Quantitative High-Throughput Screening (AID 1296008); settings: Five cell lines viability, CellTiter-Glo ATP luminescence, 48-72 h; max response: active compounds read low; also: nearly all actives have a fitted effect of over 60% in size; also: potency is read from the fitted curve at half-maximal effect; as to max response: % is scaled to controls: 0 for no effect and ±100 for the full control effect
Summary of the method: (§1)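 Compounds were pin-transferred onto cells and incubated 48 or 72 hr at 37 degree Celsius, 95% humidity. CellTiter-Glo was added, plates sat 10 min at room temperature, then ATP-coupled luminescence was imaged as the viability read-out.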

HEK293 = assay: as above; settings: Five cell lines viability, CellTiter-Glo ATP luminescence, 48-72 h; max response: active compounds read low
Summary of the method: as §1

HaCat = assay: as above; settings: Five cell lines viability, CellTiter-Glo ATP luminescence, 48-72 h; max response: active compounds read low
Summary of the method: as §1

KB-3-1 = assay: as above; settings: Five cell lines viability, CellTiter-Glo ATP luminescence, 48-72 h; max response: active compounds read low
Summary of the method: as §1

NIH3T3 = assay: as above; settings: Five cell lines viability, CellTiter-Glo ATP luminescence, 48-72 h; max response: active compounds read low
Summary of the method: as §1

C33A = assay: Primary qHTS to identify gynecologic anti-cancer compounds using libraries of approved drugs and bioactive compounds (AID 1345084); settings: Gynecologic cancer cell panel viability, ATPlite luminescence, 48 h; series mostly up to 57.5 µM; also: % is scaled to controls: 0 for no effect and ±100 for the full control effect; nearly all actives have a fitted effect of over 55% in size
Summary of the method: (§2)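 Five-concentration response, 48 h; readout is ATP-driven luciferase luminescence.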

CASKI = assay: as above; settings: Gynecologic cancer cell panel viability, ATPlite luminescence, 48 h; series mostly up to 57.5 µM
Summary of the method: as §2

Es-2 = assay: as above; settings: Gynecologic cancer cell panel viability, ATPlite luminescence, 48 h; series mostly up to 57.5 µM
Summary of the method: as §2

Hek293T = assay: as above; settings: Gynecologic cancer cell panel viability, ATPlite luminescence, 48 h, control line for the selectivity index; series mostly up to 57.5 µM
Summary of the method: as §2

OV90 = assay: as above; settings: Gynecologic cancer cell panel viability, ATPlite luminescence, 48 h; series mostly up to 57.5 µM
Summary of the method: as §2

PA-1 = assay: as above; settings: Gynecologic cancer cell panel viability, ATPlite luminescence, 48 h; series mostly up to 57.5 µM
Summary of the method: as §2

Tov-21-G = assay: as above; settings: Gynecologic cancer cell panel viability, ATPlite luminescence, 48 h; series mostly up to 57.5 µM
Summary of the method: as §2

Tov112D = assay: as above; settings: Gynecologic cancer cell panel viability, ATPlite luminescence, 48 h; series mostly up to 57.5 µM
Summary of the method: as §2

Sequence of Glutathione peroxidase 1 (Homo sapiens) (P07203 whole entry, looked up): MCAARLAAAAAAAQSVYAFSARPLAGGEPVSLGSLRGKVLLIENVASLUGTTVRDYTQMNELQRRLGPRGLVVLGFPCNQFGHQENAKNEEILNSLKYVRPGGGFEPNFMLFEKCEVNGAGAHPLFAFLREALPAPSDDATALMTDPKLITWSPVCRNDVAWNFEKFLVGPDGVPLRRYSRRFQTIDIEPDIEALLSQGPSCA
Sequence of Phospholipid hydroperoxide glutathione peroxidase GPX4 (Homo sapiens) (P36969 whole entry, looked up): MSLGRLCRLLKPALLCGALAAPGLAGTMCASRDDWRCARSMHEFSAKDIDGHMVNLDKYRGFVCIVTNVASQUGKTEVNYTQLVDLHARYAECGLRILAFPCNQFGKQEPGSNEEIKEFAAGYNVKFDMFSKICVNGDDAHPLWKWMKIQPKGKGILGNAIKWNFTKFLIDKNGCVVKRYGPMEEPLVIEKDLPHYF

C[C@]12CCC(=O)C=C1CC[C@@H]1[C@@H]2[C@@H](O)C[C@]2(C)C(=O)CC[C@@H]12
inactive: Potency [1] | Potency [2] | Potency [3] | Potency [4] | outcome [5] | Potency [6] | Potency [7] | outcome (CRL-7250) | max response (HEK293) -2.71% | max response (HaCat) -8.66% | max response (KB-3-1) 6.55% | max response (NIH3T3) 2.17% | Potency (C33A) | Potency (CASKI) | Potency (Es-2) | Potency (Hek293T) | Potency (OV90) | Potency (PA-1) | Potency (Tov-21-G) | Potency (Tov112D)

CC(=O)O[C@H]1CC[C@H]2[C@@H]3CC[C@H]4CC(=O)C=C(C)[C@]4(C)[C@H]3CC[C@]12C
active: Potency (HEK293) 23.1 µM
inactive: Potency [3] | Potency [4] | outcome [5] | Potency [6] | Potency [7] | max response (CRL-7250) -4.94% | outcome (HaCat) | max response (KB-3-1) 7.22% | max response (NIH3T3) -1.67% | Potency (C33A) | Potency (CASKI) | Potency (Es-2) | Potency (Hek293T) | Potency (OV90) | Potency (PA-1) | Potency (Tov-21-G) | Potency (Tov112D)

CN1C2CCC1CC(OC(=O)N1Cc3ccccc3NC1=O)C2 (stereo not drawn)
inactive: Potency [1] | Potency [2] | Potency [3] | Potency [4] | outcome [5] | Potency [6] | Potency [7] | outcome (CRL-7250) | max response (HEK293) 0.771% | max response (HaCat) 2.89% | max response (KB-3-1) -1.51% | max response (NIH3T3) -1.26% | Potency (C33A) | Potency (CASKI) | Potency (Es-2) | Potency (Hek293T) | Potency (OV90) | Potency (PA-1) | Potency (Tov-21-G) | Potency (Tov112D)

COCC(C(=O)OC1CC2CCC(C1)N2C)c1ccccc1 (stereo not drawn)
inactive: Potency [1] | Potency [2] | Potency [3] | Potency [4] | outcome [5] | Potency [6] | Potency [7] | max response (CRL-7250) -5.38% | max response (HEK293) -0.619% | outcome (HaCat) | outcome (KB-3-1) | max response (NIH3T3) 3.79% | Potency (C33A) | Potency (CASKI) | Potency (Es-2) | Potency (Hek293T) | Potency (OV90) | Potency (PA-1) | Potency (Tov-21-G) | Potency (Tov112D)

C=CCN1CCC2(C)c3cc(O)ccc3C[C@H]1[C@H]2C
inactive: Potency [1] | Potency [2] | Potency [4] | outcome [5] | Potency [6] | Potency [7] | max response (CRL-7250) -1.35% | max response (HEK293) -5.37% | max response (HaCat) -10.4% | max response (KB-3-1) 1.41% | max response (NIH3T3) 1.43% | Potency (C33A) | Potency (CASKI) | Potency (Es-2) | Potency (Hek293T) | Potency (OV90) | Potency (PA-1) | Potency (Tov-21-G) | Potency (Tov112D)

C=C1[C@@]23C(=O)O[C@H](C)[C@]24O[C@@]2(C(=C)[C@]5(C=CC(=O)OC5(C)C)CC[C@]32C)[C@H](O)[C@@]1(C)OC4=O
inactive: Potency [1] | Potency [2] | Potency [3] | Potency [4] | outcome [5] | Potency [6] | Potency [7] | max response (CRL-7250) -20.6% | max response (HEK293) -10.4% | outcome (HaCat) | max response (KB-3-1) -4.55% | max response (NIH3T3) 0.197% | Potency (C33A) | Potency (CASKI) | Potency (Es-2) | Potency (Hek293T) | Potency (OV90) | Potency (PA-1) | Potency (Tov-21-G) | Potency (Tov112D)

COc1ccc2c3c4n(c2c1)[C@@H](C=C(C)C)OOC(C)(C)C[C@@H]4N1C(=O)[C@@H]2CCCN2C(=O)[C@]1(O)[C@H]3OCC=C(C)C
inactive: Potency [1] | Potency [2] | Potency [3] | Potency [4] | outcome [5] | Potency [6] | Potency [7] | outcome (CRL-7250) | max response (HEK293) -3.84% | max response (HaCat) -11% | max response (KB-3-1) 8.3% | max response (NIH3T3) 0.42% | Potency (C33A) | Potency (CASKI) | Potency (Es-2) | Potency (Hek293T) | Potency (OV90) | Potency (PA-1) | Potency (Tov-21-G) | Potency (Tov112D)

CCC(C)(O)C1(C(=O)O)COC(=O)C1 (stereo not drawn)
inactive: Potency [1] | Potency [2] | Potency [3] | Potency [4] | max response (CRL-7250) -3.51% | max response (HEK293) 0.689% | outcome (HaCat) | outcome (KB-3-1) | max response (NIH3T3) -1.83% | Potency (C33A) | Potency (CASKI) | Potency (Es-2) | Potency (Hek293T) | Potency (OV90) | Potency (PA-1) | Potency (Tov-21-G) | Potency (Tov112D)

COc1ccc(CN(C(=O)[C@@H](N)Cc2c(C)cc(C(N)=O)cc2C)[C@@H](C)c2ncc(-c3ccccc3)[nH]2)cc1C(=O)O
inactive: Potency [1] | Potency [2] | Potency [3] | Potency [4] | outcome [5] | Potency [6] | Potency [7] | max response (CRL-7250) -8.53% | max response (HEK293) -8.03% | max response (HaCat) 1.02% | max response (KB-3-1) 2.03% | max response (NIH3T3) -6.08% | Potency (C33A) | Potency (CASKI) | Potency (Es-2) | Potency (Hek293T) | Potency (OV90) | Potency (PA-1) | Potency (Tov-21-G) | Potency (Tov112D)

CS[C@]1(CO)C(=O)N2[C@H]3C(=CC=C[C@@H]3O)C[C@@]2(SC)C(=O)N1C
inactive: Potency [1] | Potency [2] | Potency [3] | Potency [4] | outcome [5] | Potency [7] | outcome (CRL-7250) | max response (HEK293) -12.6% | max response (HaCat) 0.502% | outcome (KB-3-1) | max response (NIH3T3) -3.97% | Potency (C33A) | Potency (CASKI) | Potency (Es-2) | Potency (Hek293T) | Potency (OV90) | Potency (PA-1) | Potency (Tov-21-G) | Potency (Tov112D)

C=CC(C)(C)c1[nH]c2c(CC=C(C)C)cc(CC=C(C)C)cc2c1C[C@@H]1NC(=O)[C@H](C)NC1=O
inactive: Potency [1] | Potency [2] | Potency [3] | Potency [4] | outcome [5] | Potency [6] | Potency [7] | max response (CRL-7250) 3.03% | max response (HEK293) -8.14% | max response (HaCat) -1.56% | outcome (KB-3-1) | max response (NIH3T3) 2.77% | Potency (C33A) | Potency (CASKI) | Potency (Es-2) | Potency (Hek293T) | Potency (OV90) | Potency (PA-1) | Potency (Tov-21-G) | Potency (Tov112D)
